TGFb inhibitor: blocks TGF-b signaling; HepG2 CAGA-GFP TGF-b/SMAD3 reporter, GFP fluorescence, 18 h; TGF-beta stimulated, 500 pg/mL final; Potency, µM (doses to about 46.1 µM), hits mostly inhibitors; 1.2% of 410,000 active; further: nearly all actives have a fitted effect of over 65% in size
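HEPG2 CAGA-GFP, 1000 cells/well; 2 h settle, 37 C; cpd via pin tool; TGF-b 500 pg/mL final; 18 h, 37 C; GFP imaging ex488/em500-530; %Activity normalised to -TGF-b and +DMSO controls; CRC fit, curve class.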
TDP1 cell noCPT: qHTS for Inhibitors of human tyrosyl-DNA phosphodiesterase 1 (TDP1): qHTS in cells in absence of CPT; 15% of 420,000 active; Potency, µM (doses to about 46.2 µM), hits mostly inhibitors; DT40 Tdp1-/- hTDP1 cells, no CPT, ATP luminescence, 48 h; further: nearly all actives have a fitted effect of over 55% in size
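Growth kinetics read by CellTiter-Glo luminescence after ≥48 hr at 37 °C. Cells: DT40 Tdp1-/- stably carrying human TDP1, 400 per well, compound exposure in the absence of CPT (DMSO vehicle).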
TDP1 cell CPT: growth inhibition of DT40 Tdp1-/-;hTDP1 cells with camptothecin (screen for TDP1 inhibitors); chicken DT40 Tdp1-/-;hTDP1 cells + 20 nM CPT, ATP luminescence, 48 h; Potency, µM (top dose mostly 46.2 µM), actives largely listed as inhibitors; 12% of 420,000 active; further: nearly all actives have a fitted effect of over 55% in size
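Chicken DT40 Tdp1-/- cells stably complemented with human TDP1 were seeded at 400 cells/well in medium containing 20 nM camptothecin, exposed to pin-transferred compounds, and grown at 37 °C for at least 48 hr. Viability was read as ATP luminescence.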
ASM inhibitor: human S-ASM enzyme inhibition; Potency, µM (top dose mostly 57.5 µM), hits mostly inhibitors; placental ASM, HMU-PC fluorogenic substrate, 60 min; 0.006% of 340,000 active; AID 504937; P17405
Target sequence (P17405 47-631 limits assumed): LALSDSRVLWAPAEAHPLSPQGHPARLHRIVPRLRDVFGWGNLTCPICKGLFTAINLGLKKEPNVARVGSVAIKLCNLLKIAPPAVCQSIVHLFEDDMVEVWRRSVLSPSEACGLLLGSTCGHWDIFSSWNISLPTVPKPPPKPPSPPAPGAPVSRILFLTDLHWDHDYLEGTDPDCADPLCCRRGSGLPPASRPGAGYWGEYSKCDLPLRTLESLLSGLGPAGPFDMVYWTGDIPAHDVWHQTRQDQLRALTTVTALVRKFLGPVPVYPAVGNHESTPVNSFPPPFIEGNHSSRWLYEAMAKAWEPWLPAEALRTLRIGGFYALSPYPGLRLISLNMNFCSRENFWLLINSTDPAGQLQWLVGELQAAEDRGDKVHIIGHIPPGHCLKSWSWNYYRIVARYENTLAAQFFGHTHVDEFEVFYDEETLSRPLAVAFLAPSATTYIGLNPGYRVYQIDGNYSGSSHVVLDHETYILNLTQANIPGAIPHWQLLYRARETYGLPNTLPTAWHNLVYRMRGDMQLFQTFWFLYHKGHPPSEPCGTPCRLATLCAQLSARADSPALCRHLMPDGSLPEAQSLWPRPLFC
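Fluorescence read-out (Ex 386 nm, Em 447 nm) after stopping the reaction at pH 10. Enzyme: ASM from human placenta; substrate HMU-PC0, 9 uM final; 60 min, 37 °C. Compound preincubation 10 min, ambient temperature.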
HepG2 tox: kills HepG2 cells in TGF-b inhibitor counter-screen | HepG2 CAGA-GFP viability, ATP luminescence, 18 h | Potency, µM (series often up to 46.1 µM), usual class: cytotoxic | 0.76% of 410,000 active
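CellTiter-Glo luminescence gave cytotoxicity after 18 hours at 37 degrees C. The cells were HepG2 CAGA-GFP in 1% FBS DMEM, stimulated with 500 pg/mL TGF-beta after compound addition. %Activity was normalised to no-cell wells (complete cell-killing) and DMSO (no toxicity), and curves were fitted and classified.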
IL-1B inflam inh: inflammasome signaling inhibition, IL-1 beta readout. activity change, % at 57.5 µM. 4.7% of 360,000 active. THP-1 LPS/ATP IL-1B secretion, AlphaLISA, 16 h; hits give low values. AID 743279; in the data active means activity change below about -50%; inconclusive means mostly about -30% to -49%
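THP-1 cells pretreated 1 hr with compounds (up to 57.5 uM final), then stimulated with LPS (250 ng/mL final) plus ATP (1.25 mM final); secreted IL-1B measured by AlphaLISA after 16 hr, decreased signal indicating inhibition.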
A number is an active result; . = inactive; ? = inconclusive; / = no result given; ! = a repeat was not active. Shown are actives, neighbours in structure and some others; about 19% of the full set was active somewhere. Unless noted, the call rests on the fitted dose curve; in most records, active means well fitted curve in the direction sought with a large enough effect; inconclusive means small, poorly fitted or top-dose-only effect, or another doubt; inactive means no such curve, though single readings can be large; an effect the other way counts as inactive or inconclusive.

SMILES | TGFb inhibitor | TDP1 cell noCPT | TDP1 cell CPT | ASM inhibitor | HepG2 tox | IL-1B inflam inh
CC(=O)c1sc(NC(=O)c2cc3c(C)nn(-c4ccccc4)c3s2)nc1C | . | . | . | . | . | .
CN1N=C(N)c2cn(C3OC(COP(=O)(O)O)C(O)C3O)c3ncnc1c23 (configuration not stated) | 0.28µM | . | ? | . | . | .
COc1ccccc1/C=C1\SC(=S)N(CCC(=O)NNC(=O)c2ccccc2O)C1=O | . | ? | ? | . | . | .
CC/C(C)=N\Nc1nc(-c2cc3cc(OC)ccc3oc2=O)cs1 | . | 18µM | ? | . | . | .
COc1ccc(C2CCCN2C(=S)Nc2ccc(C)cc2Cl)cc1OC (configuration not stated) | . | 16.4µM | ? | . | . | .
CC1(C)CC[C@]2(C(=O)O)CC[C@]3(C)C(=CCC4[C@@]5(C)CC[C@H](O)C(C)(C)C5[C@H](O)C[C@]43C)C2C1 (some centres not stated) | / | . | . | / | / | /
COc1cccc(N2CC(NC(=O)c3cc(Cl)ccc3OC)CC2=O)c1 (configuration not stated) | . | 16µM | ? | / | . | /
COc1cc(/C=C2/SC(=O)N(Cc3ccccc3)C2=O)ccc1OCc1ccncc1 | . | 12µM | 16µM | . | . | ?
Cn1c(NCCOc2ccccc2Cl)nc2cc(-c3ccc(F)cc3)sc2c1=O | . | ? | ? | / | . | .
COc1cccc(NC(=O)CN(C)C(=O)c2cc(-c3ccccc3)nn2-c2ccccc2)c1 | . | . | . | . | . | ?
CCSc1ncc(Cl)c(C(=O)Nc2ccc(S(=O)(=O)Nc3ncccn3)cc2)n1 | . | . | . | . | . | .
CC(C)(C)C1CCC(OC(=O)C[N+]2(C)CCCC2)CC1 (configuration not stated) | . | 5.2µM | 4.1µM | . | . | .
COc1cccc(N2CCN(C(=O)c3[nH]c(C)c(C(C)=O)c3C)CC2)c1 | . | 4.5µM | 5.6µM | . | . | .
Cc1ccc(C23CC4CC(CC(C(=O)NC(C)C)(C4)C2)C3)cc1 | . | 26µM | ? | . | . | .
CC(C)c1nc(C(=O)N2CCc3c([nH]c4ccccc34)C2c2ccccn2)cs1 (configuration not stated) | . | . | . | . | . | -63.5
COc1cccc(/C=N/N2CCOCC2)c1O | . | . | . | . | . | .
Cc1cc(C)n2c(SCc3ccc(Cl)cc3Cl)nnc2n1 | ? | 18µM | ? | . | . | .
CC(C)(C)OC(=O)NCCCCCNC(=O)c1nc[nH]c1C(=O)NCCCCCNC(=O)OC(C)(C)C | ? | 10µM | 12µM | . | . | .
O=C(c1[nH]ncc1-c1cccc(Br)c1)C1CO1 (configuration not stated) | ? | 1.8µM | 1.6µM | . | . | -96
O=C(/C=C/c1cccc([N+](=O)[O-])c1)OCC(=O)c1ccccc1 | . | . | . | . | . | .
COc1ccc2cc(C(C)C(=O)N3CCC(C(N)=O)CC3)ccc2c1 (configuration not stated) | . | . | . | . | . | .
O=C(NNC(=O)c1cccc2ccccc12)c1cccc(Cl)c1 | . | . | . | . | . | .
O=C(Nc1ccc(-c2cccc(F)c2)cc1)C1CCCN(Cc2ccccn2)C1 (configuration not stated) | ? | 23µM | 21µM | . | . | ?
Cc1cccc(C(=O)N2CCN(Cc3nc4sc5c(c4c(=O)[nH]3)CCCC5)CC2)c1 | . | ? | ? | . | . | .
CC1CCN(Cc2ccc(NC(=O)C3CCN(c4nnc(-n5cccc5)s4)CC3)cc2)CC1 | . | ? | 18µM | . | . | .
SMILES | TGFb inhibitor | TDP1 cell noCPT | TDP1 cell CPT | ASM inhibitor | HepG2 tox | IL-1B inflam inh
O=C(NCc1nc2ccccc2[nH]1)c1c(F)c(F)c(F)c(F)c1F | . | . | . | . | . | -78.3
CCOc1ccc(NC(=O)NC2CCCCCCC2)cc1 | . | . | . | . | . | .
CCCCCCCNC(=O)C1(CC2CC(c3ccccc3)=NO2)CCN(C(=O)c2ccccc2)CC1 (configuration not stated) | ? | 16µM | ? | . | . | .
CCc1nc2ccc(C(=O)Nc3cccc(NS(C)(=O)=O)c3)cn2c1N(C)Cc1nccn1C | . | . | . | / | . | .
Cc1ccc(S(=O)(=O)N(C)Cc2nc(-c3ccc(Br)cc3)no2)cc1 | . | 18µM | ? | . | . | .
CCn1c(SCC(=O)OC)nnc1-c1c[nH]c2ccccc12 | . | . | . | . | . | .
CN(C)c1ccc(/C=C/c2ccnc3ccccc23)cc1Br | ? | 7.1µM | 8.9µM | / | . | /
COc1ccc(CCNC(=O)c2cccc(S(=O)(=O)N3CCCCC3)c2)cc1 | . | ? | ? | . | . | .
C/C(=C\C(=S)Nc1ccccc1)Nc1cccc2ccccc12 | ? | 23µM | ? | . | . | .
Cc1c(F)cccc1NS(=O)(=O)c1ccc2c(c1)c(C)cc(=O)n2C | . | ? | ? | . | . | .
CCN(CC)S(=O)(=O)c1ccc(C(=O)Nc2cc(S(=O)(=O)N3CCOCC3)ccc2O)cc1 | . | ? | . | . | . | .
O=[N+]([O-])c1nn(-c2ccccc2)n(O)c1=NC1CCN(Cc2ccccc2)CC1 | ? | 9.2µM | 3.3µM | . | . | ?
CC(C)(C)[C@@H]1CCC(=O)N(CC[C@H](Sc2ccc(Br)cc2)c2ccccc2)CC1 | ? | 11µM | 18µM | . | . | .
CC(OC(=O)CC1CCCCC1)C(=O)Nc1ccc(S(N)(=O)=O)cc1 (configuration not stated) | . | . | . | . | . | .
COc1ccc(C)cc1NC(=O)CN(c1cc(C(F)(F)F)ccc1Cl)S(C)(=O)=O | ? | 16µM | ? | / | . | /
COc1cccc(NC(=O)C2CCN(S(=O)(=O)c3ccc4c(c3)NC(=O)CO4)CC2)c1 | . | ? | 23.1µM | . | . | .
COc1cc(=O)[nH]c(SC(C)C(=O)Nc2nc3c(s2)CCCC3)n1 (configuration not stated) | . | . | . | . | . | .
COc1ccc(-c2nc(CSCC(=O)NCCc3ccc(C)cc3)c(C)o2)cc1OC | . | 18µM | 16µM | / | . | /
Cc1ccc(-n2cc(C(=O)Oc3cccc(C)c3)c3ccccc3c2=O)cc1 | . | . | . | / | . | /
CC(C)(C)c1cc(O)c(C(C)(C)C)cc1O | / | 12µM! | 11µM! | / | / | /
CC(C)(C)OC(=O)N1CCc2onc(-c3ccccc3F)c2C1=O | . | . | . | / | . | .
O=C(CSc1nc(C2CC2)nc2ccccc12)Nc1ccccc1Cl | . | . | . | . | . | .
O=C(Cn1cc(C(=O)c2ccncc2)c(=O)c2cc(F)ccc21)Nc1ccc(Cl)cc1 | ? | ? | ? | / | . | /

Screening data (PubChem)
